Source: PubChem BioAssay
Lassa entry inh = blocks Lassa virus binding to or entry into cells | Potency, µM (series often up to 37.9 µM), hits mostly inhibitors | AID 540256 | Lassa virus pseudotype entry inhibition, cell reporter | 300,000 compounds, 1.2% hits; calls by dose curve; tested in HEK293 cells; note: nearly all actives have a fitted effect of over 50% in size
HCV inhibitor = blocks hepatitis C virus; Huh7.5.1 HCVcc-Cre infection, luciferase reporter, 44 h; Potency, µM (top dose mostly 41.8 µM), usual class: inhibitors; 340,000 compounds, 3.4% hits; active = well fitted inhibition curve with a large enough effect; inconclusive = small, poorly fitted or top-dose-only effect, or another doubt; inactive = no such curve, though single readings can be large or run the other way
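Reporter virus HCVcc-Cre (~0.5 moi) infects cells exposed to compound; seeding density 1,000 cells/well with 4 h settling beforehand. Luminescence, 15 sec read, taken 44 h post-infection following a 15 min RT substrate incubation.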
Vaccinia mCherry = inhibitors of vaccinia virus infection (mCherry reporter signal); Vaccinia virus mCherry reporter infection, fluorescence; Potency, µM (doses to about 36.5 µM), usual class: inhibitors; 310,000 compounds, 0.63% hits; AID 720579; calls by dose curve; tested in A549 cells; note: nearly all actives have a fitted effect of over 35% in size
Marburg entry inh = inhibitors of Marburg virus binding or cell entry; AID 540276; Marburg virus pseudotyped entry inhibition, cell reporter; Potency, µM (highest dose often 37.8 µM), actives largely listed as inhibitors; 300,000 compounds, 1.8% hits; calls by dose curve; tested in HEK293 cells
FMDV inh = blocks foot and mouth disease virus; FMDV antiviral cell-based qHTS; Potency, µM (doses to about 57.9 µM), most hits filed as inhibitors; 410,000 compounds, 1.2% hits; calls by dose curve; tested in HEK293T cells; note: read-out not given here; nearly all actives have a fitted effect of over 45% in size
VACV Venus inh = inhibitors of vaccinia virus (Venus reporter) | Vaccinia virus Venus reporter expression, fluorescence | Potency, µM (series often up to 36.5 µM), usual class: inhibitors | 330,000 compounds, 0.46% hits | AID 720580; calls by dose curve; tested in A549 cells; note: nearly all actives have a fitted effect of over 30% in size
Each line names hits and unclear results; the compound was inactive in the other large screens; ! = not confirmed by another sample. A selection: hits, their analogues and other compounds. The true share with any hit is near 5.3%.

CCN(CC(=O)Nc1c(F)cccc1F)C(=O)c1ccc(N2CCCCC2)c([N+](=O)[O-])c1	Lassa entry inh 7.1µM, Marburg entry inh inconclusive (no result: HCV inhibitor)
CCOc1cc(CNCCO)cc(Br)c1OCc1ccccc1Cl	Lassa entry inh inconclusive, HCV inhibitor 8.9µM, Marburg entry inh 16µM, FMDV inh 13µM, VACV Venus inh 10µM
CC1=C(C(N)=O)C(c2cccs2)n2ncnc2N1 (configuration not stated)	Lassa entry inh inconclusive, Marburg entry inh inconclusive
CC1Cc2ccccc2N1C(=O)CN1CCC(n2nnc3cc(C(F)(F)F)ccc32)CC1 (configuration not stated)	HCV inhibitor inconclusive, Marburg entry inh inconclusive, FMDV inh 20µM, VACV Venus inh inconclusive
O=C(C#Cc1ccccc1)Nc1cccc(F)c1	Lassa entry inh 11µM, HCV inhibitor inconclusive, Vaccinia mCherry 3.5µM, Marburg entry inh inconclusive, VACV Venus inh inconclusive
COc1cccc(C(=O)Nc2cccc(-c3nnc(-c4ccco4)o3)c2)c1	Lassa entry inh inconclusive, HCV inhibitor 22µM, Vaccinia mCherry inconclusive, Marburg entry inh inconclusive, FMDV inh 14µM, VACV Venus inh inconclusive
CC(Oc1ccc(F)cc1)C(=O)Nc1sc2c(c1C(=O)NCc1cccnc1)CCCC2 (configuration not stated)	HCV inhibitor 2.5µM
Cc1nc2nc(-c3ccc(F)cc3)cn2nc1C	none (no result: Lassa entry inh, Marburg entry inh)
Cc1ccc(-n2c(SCC(=O)N/N=C/c3c(C)nn(-c4ccccc4)c3C)nc3ccccc3c2=O)cc1	HCV inhibitor inconclusive, Vaccinia mCherry inconclusive, Marburg entry inh inconclusive
Cc1ccc(Cl)cc1Nc1nc2ccccc2c2nncn12	Marburg entry inh inconclusive (no result: HCV inhibitor)
COc1ccc(/C=C/CN2CCCC(CO)(Cc3cccc(Cl)c3)C2)cc1 (configuration not stated)	Lassa entry inh 10µM, Marburg entry inh 6.3µM, VACV Venus inh inconclusive
Oc1cccc(/C=N/n2c(C3CCCCC3)n[nH]c2=S)c1	Lassa entry inh inconclusive, HCV inhibitor 2.2µM
COc1ccc(Cl)cc1NC(=O)CN1CCN(S(=O)(=O)N2CCCCC2)CC1	HCV inhibitor inconclusive
CCOc1ccc(-n2cc(-c3ccccc3)c3c(NCc4ccc(F)cc4)ncnc32)cc1	none (no result: HCV inhibitor, Marburg entry inh)
CCOC(=O)Cn1c(=O)n(C2CCCCC2)c2nc(-c3cccc(C)c3)nc(C(N)=O)c21	none (no result: HCV inhibitor, Marburg entry inh)
CC(C)C(=O)NC(c1cccc([N+](=O)[O-])c1)c1ccc2cccnc2c1O (configuration not stated)	Lassa entry inh 7.08µM, HCV inhibitor 3.98µM, Vaccinia mCherry inconclusive, Marburg entry inh inconclusive, VACV Venus inh 4.47µM
O=C(NCCSc1ccccc1)c1ccc(Br)cc1	Lassa entry inh 13µM, Marburg entry inh inconclusive
COc1ccc(CCNC(=O)c2cccc(Nc3nc4ccccc4nc3-n3nc(C)cc3C)c2)cc1OC	Marburg entry inh inconclusive (no result: HCV inhibitor)
CC(=NNC(N)=S)c1ccc2cc3c(cc2c1)OCO3	Vaccinia mCherry inconclusive, VACV Venus inh 2µM (no result: Lassa entry inh, HCV inhibitor, Marburg entry inh)
CC(C)N1CCc2c(sc(NC(=O)c3ccc(C(=O)c4ccccc4)cc3)c2C(N)=O)C1	Lassa entry inh inconclusive, HCV inhibitor inconclusive, Vaccinia mCherry inconclusive, Marburg entry inh inconclusive, VACV Venus inh inconclusive
S=C(NCCCN1CCOCC1)NCCCN1CCOCC1	none
CC12C=C(C=Cc3ccc(Br)cc3)C(C)(C1)[C@H](c1ccc(Br)cc1)CC2=O (some centres not stated)	Lassa entry inh inconclusive (no result: HCV inhibitor, Vaccinia mCherry, FMDV inh, VACV Venus inh)
Cc1cc(C)c(NC(=O)Cn2nnc(C(=O)NCc3cccs3)c2N)c(C)c1	Marburg entry inh inconclusive, FMDV inh 40µM!
O=C(CCNC(=O)c1ccc(Cl)cc1)NCC(c1ccco1)N1CCCC1 (configuration not stated)	none
C=C1C(=O)OC2CC(C)C3C=CC(=O)C3(C)C(O)C12 (configuration not stated)	Lassa entry inh 1.3µM, HCV inhibitor 2.5µM, Vaccinia mCherry inconclusive, Marburg entry inh 0.63µM, FMDV inh 8.9µM, VACV Venus inh 6.3µM
Cc1cc(/C=C2\C(=O)NC(=O)N(c3ccc(Cl)cc3)C2=O)c(C)n1-c1sc2c(c1C#N)CCCC2	none (no result: Lassa entry inh)
COCCn1c(=NC(=O)c2ccc(S(=O)(=O)N3CCc4ccccc4C3)cc2)sc2cc(OC)ccc21	HCV inhibitor 13µM
COc1ccc2ccccc2c1CNCc1ccc(C)cc1	HCV inhibitor inconclusive, Marburg entry inh 10µM
COc1ccc2ccccc2c1CNC(C)c1ccccc1 (configuration not stated)	HCV inhibitor 5.6µM (no result: Lassa entry inh, Vaccinia mCherry, Marburg entry inh, VACV Venus inh)
CC(C)(C)NCC(O)C1=C(Cl)CCCC1 (configuration not stated)	none (no result: Lassa entry inh, HCV inhibitor, Vaccinia mCherry, FMDV inh, VACV Venus inh)
